# In PubChem BioAssay (NCI):
# The panel holds about 83,000 compounds, 20% with a hit somewhere; the sample as a whole holds those more often.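 Step 1: grow cells in 96-well plates. Step 2: add test compound at a single concentration. Step 3: incubate 48 h. Step 4: record percent growth.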 Unmarked numbers belong to inactive results. Activity calls are given as the source filed them. How the source made its calls: active means growth percent below 10; inactive means the rest.
# Columns and labels:
# Test in all cases: NCI-60 one-dose screen, 48 h (100 = growth as untreated, 0 = no growth, -100 = all killed)
# Conditions in all cases: 10 µM unless noted
# NCI-H23 lung = test system: NCI-H23 lung
# NCI-H226 lung = test system: NCI-H226 lung
# NCI-H322M lung = test system: NCI-H322M lung
# HOP-62 NSCLC = test system: HOP-62 NSCLC
# NCI-H460 lung = test system: NCI-H460 lung
# HOP-92 NSCLC = test system: HOP-92 NSCLC
# NCI-H522 lung = test system: NCI-H522 lung
# 786-0 renal = test system: 786-0 renal
# COLO 205 colon = test system: COLO 205 colon
# DU-145 prostate = test system: DU-145 prostate
# K-562 leukemia = test system: K-562 leukemia
# MALME-3M melanoma = test system: MALME-3M melanoma
# MDA-MB-231 breast = test system: MDA-MB-231 breast
# RXF 393 renal = test system: RXF 393 renal
# SF-268 CNS = test system: SF-268 CNS
# SF-295 CNS = test system: SF-295 CNS
# SF-539 CNS = test system: SF-539 CNS
# UACC-257 melanoma = test system: UACC-257 melanoma
# M14 melanoma = test system: M14 melanoma
# A549/ATCC NSCLC = test system: A549/ATCC NSCLC
Compound,growth (NCI-H23 lung),growth (NCI-H226 lung),growth (NCI-H322M lung),growth (HOP-62 NSCLC),growth (NCI-H460 lung),growth (HOP-92 NSCLC),growth (NCI-H522 lung),growth (786-0 renal) [%],growth (COLO 205 colon),growth (DU-145 prostate),growth (K-562 leukemia),growth (MALME-3M melanoma),growth (MDA-MB-231 breast),growth (RXF 393 renal),growth (SF-268 CNS),growth (SF-295 CNS),growth (SF-539 CNS),growth (UACC-257 melanoma),growth (M14 melanoma),growth (A549/ATCC NSCLC) [%]
COC(=O)c1c2c(c[n+]([O-])c1C)C(=O)C(NCc1ccccc1)=CC2=O,-34.1% (active),-9.27% (active),-8.65% (active),4.14% (active),-30.3% (active),-29.7% (active),-30.5% (active),10.5,-52.5% (active),-87.1% (active),1.41% (active),-93.4% (active),-3.95% (active),-26% (active),-13.9% (active),-45.3% (active),-71.7% (active),-81.5% (active),-77.8% (active),–
Cc1c(-c2nc3ccc(F)cc3c(=O)[nH]2)c2ccccc2n1C,50.5%,61.1%,78.5%,38.4%,16.2%,–,42%,37.9,–,53.6%,15%,48.4%,57.8%,14.3%,54.1%,15.1%,23.8%,55%,18.2%,46.4
CCCCC[C@@H]1Cc2cc(O)c(C(=O)O)c3c2[C@H](C[C@]2(OC[C@@H](CC(=O)[C@@](C)(CC)C(=O)OC)[C@@H]2C)O3)O1,112%,92.1%,105%,117%,109%,113%,117%,108,145%,120%,117%,104%,100%,119%,108%,121%,100%,87.6%,119%,–
O=C(Nc1ccc(NC(=O)c2cc(=O)[nH]c3ccccc23)cc1)Nc1cccc(C(F)(F)F)c1,62.3%,87.9%,62.5%,-7.24% (active),15.3%,–,72.3%,99.3,70.1%,76.2%,53%,31.7%,26.7%,108%,50.7%,74.5%,50.1%,80.5%,69.9%,86.3
N#Cc1c(-c2ccc(Cl)cc2)nc(SCC(=O)NC2=NN=C(c3ccccc3)CS2)[nH]c1=O,76.3%,106%,89.7%,68.9%,110%,–,66.4%,93,80.7%,105%,42.4%,75%,78.1%,84.5%,91.4%,107%,91.4%,84%,72.3%,90.6
COc1ccc(C2=Nc3c/c(=C\c4c(O)[nH]c5ccc(Cl)cc45)ccc3=N2)cc1,52.1%,66.5%,81.9%,28.2%,43.5%,–,29.3%,43.6,-9.26% (active),73.2%,19.4%,40.8%,42.7%,-27.2% (active),53.4%,29.6%,59.9%,54%,27.6%,62.5
C1=CN2CC(c3ccccc3)=NNC2c2ccccc21 (stereo unspecified),76.1%,63.3%,86.1%,72.4%,98%,76.7%,75.5%,99.3,113%,113%,48.6%,80.4%,63.4%,90%,106%,104%,92.6%,97.1%,94.1%,–
O=C(CCCCC1CCSS1)Nc1ncnc2n[nH]c(-c3ccc(Oc4ccccc4)cc3)c12 (stereo unspecified),59.2%,94.2%,79.5%,65.6%,2.83% (active),–,70.3%,117,88.9%,65.6%,9.6% (active),109%,68.3%,113%,72.4%,102%,106%,95.2%,-62.8% (active),37
Oc1c(Cl)cc(Cl)c2ccc(Cn3cc(-c4cc(C(F)(F)F)cc(C(F)(F)F)c4)nn3)nc12,77.3%,82.1%,103%,101%,101%,–,-39.4% (active),97.3,66.4%,21.9%,6.87% (active),-13.2% (active),87%,-12.8% (active),77.2%,106%,43.3%,49.9%,47.8%,95.5
Cc1cccc(N2CCN(CC(O)COc3ccc(Cl)cc3)CC2)c1 (stereo unspecified),109%,105%,104%,100%,112%,88.1%,94.1%,98,98%,115%,82.9%,146%,94.5%,107%,105%,82.3%,101%,108%,95.9%,–
COC(C(=O)[C@@H](O)[C@@H](C)O)[C@@H]1Cc2cc3cc(O[C@H]4C[C@@H](O[C@H]5C[C@@H](O)[C@H](O)C(C)O5)[C@H](O)C(C)O4)cc(O)c3c(O)c2C(=O)[C@H]1O[C@H]1C[C@@H](O[C@H]2C[C@@H](O[C@H]3C[C@@H](OC)[C@H](O)C(C)O3)[C@@H](O)C(C)O2)[C@H](O)C(C)O1 (stereo partly specified),47.4%,38.8%,50.2%,18.8%,18.7%,64.2%,15.5%,50.7,31.2%,53.5%,38.6%,25.8%,43.2%,27.6%,49.9%,30.7%,38.1%,19.9%,57.2%,–
COC(=O)c1c2c(c(C)[n+]([O-])c1C)C(=O)C(NCc1ccc(Cl)cc1)=CC2=O,59%,92.6%,64.3%,78.2%,51.8%,–,42%,74,9.79% (active),86.6%,28.7%,-75.4% (active),48.7%,86.6%,76.8%,87.6%,85.3%,17.8%,39.6%,66.9
CC(O)c1cnc(/C=C2\SC(=S)N(Cc3ccccc3)C2=O)s1 (stereo unspecified),99.7%,90.3%,87.8%,39%,96.8%,–,0.337% (active),59.2,35.7%,53.2%,18%,90.8%,84.9%,73.6%,84.3%,102%,91.9%,72.8%,66.5%,66.7
CC(C)N1CCN(Cc2ccc3c(NNC(=O)c4ccccc4)nc4cc(F)ccc4n23)CC1,28.6%,14.5%,29.3%,24.9%,3.96% (active),–,22.8%,34.2,–,30.8%,15.7%,25%,43.1%,37.7%,24.1%,16.5%,10.5%,12.4%,6.58% (active),16.2
O=C(CCc1nnc(Cn2cnc3nc[nH]c3c2=O)o1)c1nc2ncccc2[nH]1,97.4%,101%,92.3%,97.3%,105%,–,94.3%,93.7,104%,108%,99.7%,97.5%,94.7%,102%,96.1%,101%,95%,105%,–,98.1
COc1cc(CNC(=O)/C=C/C=C/c2ccc3c(c2)OCO3)ccc1OCc1cn(-c2ccc(C)c(C)c2)nn1,66.8%,47.8%,82.3%,92.5%,85%,–,59.5%,106,80.5%,85.9%,68.6%,75.1%,78.7%,47.6%,107%,94.8%,55.8%,65%,61.4%,80.4
